Laboratory results: PubChem BioAssay AID1159580 (chemical genetic matrix, 2015)
Where “and” joins values, the source holds several entries; their conditions need not be identical. Equal values may be shown once. Among all 5,500 compounds or so, about 2,000 (36%) were called active. Another 18% or so got no clear call; they are omitted. No stated cut-off is given here; in the data, active means normalized growth mostly below about 0.91 (no sharp cut-off); inconclusive means no clear call, values can overlap the other calls; inactive means mostly above about 0.92. The list shows a part of the results.

Assay: chemical genetic growth profiling, strain panel (AID 1159580);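 further: tested at 20 µM; growth read once vehicle control cultures reached saturation at 30 °C; 1 = growth at the plate median or of vehicle wells; lower values mean less growth of the strain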
Conditions: growth OD

Measured: normalized growth

NS(=O)(=O)c1cc2c(cc1Cl)NC(C1CC3C=CC1C3)NS2(=O)=O (stereo unspecified)
inactive: S. cerevisiae deletion strains, locus YJR075W, strain HOC1, active compounds read low 1.02 and 1.01 | S. cerevisiae deletion strains, locus YKL009W, strain mrt4, active compounds read low 0.979 | S. cerevisiae deletion strains, locus YKL068W, active compounds read low 0.995 | S. cerevisiae deletion strains, locus YKL085W, strain MDH1 (second series), active compounds read low 0.946 | S. cerevisiae deletion strains, locus YKL085W, strain MDH1, active compounds read low 0.946 | S. cerevisiae deletion strains, locus YKL160W, strain elf1, active compounds read low 1.01 | S. cerevisiae deletion strains, locus YKL190W, strain CNB1, active compounds read low 0.991 | S. cerevisiae deletion strains, locus YKR001C, strain vps1, active compounds read low 0.997 | S. cerevisiae deletion strains, locus YKR026C, strain gcn3, active compounds read low 0.976 | S. cerevisiae deletion strains, locus YKR091W, strain srl3, active compounds read low 0.989 | S. cerevisiae deletion strains, locus YLL001W, strain dnm1, active compounds read low 0.987 | S. cerevisiae deletion strains, locus YLL026W, active compounds read low 0.988 | S. cerevisiae deletion strains, locus YLL041C, strain sdh2, active compounds read low 0.997 | S. cerevisiae deletion strains, locus YLR027C, strain aat2, active compounds read low 0.995 | S. cerevisiae deletion strains, locus YLR039C, strain RIC1, active compounds read low 0.981 | S. cerevisiae deletion strains, locus YLR058C, strain SHM2, active compounds read low 0.979 | S. cerevisiae deletion strains, locus YLR102C, strain apc9, active compounds read low 0.984 | S. cerevisiae deletion strains, locus YLR113W, strain HOG1, active compounds read low 1.07 | S. cerevisiae deletion strains, locus YLR221C, strain rsa3, active compounds read low 1 | S. cerevisiae deletion strains, locus YLR258W, strain gsy2, active compounds read low 0.98 | S. cerevisiae deletion strains, locus YLR262C, strain YPT6 (second series), active compounds read low 0.999 | S. cerevisiae deletion strains, locus YLR262C, strain YPT6, active compounds read low 0.962 | S. cerevisiae deletion strains, locus YLR268W, strain sec22, active compounds read low 0.973 | S. cerevisiae deletion strains, locus YLR320W, strain mms22, active compounds read low 0.99 | S. cerevisiae deletion strains, locus YLR330W, strain CHS5, active compounds read low 0.989 | S. cerevisiae deletion strains, locus YLR342W, strain FKS1 (second series), active compounds read low 1.1 | S. cerevisiae deletion strains, locus YLR342W, strain FKS1, active compounds read low 0.995 | S. cerevisiae deletion strains, locus YLR357W, strain rsc2, active compounds read low 0.984 | S. cerevisiae deletion strains, locus YLR370C, strain arc18, active compounds read low 0.992 | S. cerevisiae deletion strains, locus YLR371W, strain rom2, active compounds read low 0.995 | S. cerevisiae deletion strains, locus YLR384C, strain iki3, active compounds read low 0.993 | S. cerevisiae deletion strains, locus YLR418C, strain cdc73, active compounds read low 0.961 | S. cerevisiae deletion strains, locus YML016C, strain PPZ1, active compounds read low 0.998 | S. cerevisiae deletion strains, locus YML032C, strain rad52, active compounds read low 1.02 | S. cerevisiae deletion strains, locus YML120C, strain ndi1, active compounds read low 1 | S. cerevisiae deletion strains, locus YML124C, strain tub3, active compounds read low 1 | S. cerevisiae deletion strains, locus YMR058W, strain fet3, active compounds read low 0.996 | S. cerevisiae deletion strains, locus YMR078C, strain ctf18, active compounds read low 0.986 | S. cerevisiae deletion strains, locus YMR125W, strain sto1, active compounds read low 0.973 | S. cerevisiae deletion strains, locus YMR129W, active compounds read low 0.981 | S. cerevisiae deletion strains, locus YMR205C, strain PFK2, active compounds read low 0.951 | S. cerevisiae deletion strains, locus YMR223W, strain ubp8, active compounds read low 1.05 | S. cerevisiae deletion strains, locus YMR231W, strain pep5, active compounds read low 0.992 | S. cerevisiae deletion strains, locus YMR263W, strain SAP30, active compounds read low 0.988 | S. cerevisiae deletion strains, locus YMR307W, strain GAS1, active compounds read low 1.06 and 1 | S. cerevisiae deletion strains, locus YNL067W, strain RPL9B, active compounds read low 1 | S. cerevisiae deletion strains, locus YNL071W, strain lat1, active compounds read low 0.986 | S. cerevisiae deletion strains, locus YNL128W, strain TEP1, active compounds read low 0.94 | S. cerevisiae deletion strains, locus YNL153C, strain GIM3, active compounds read low 0.981 | S. cerevisiae deletion strains, locus YNL175C, strain NOP13, active compounds read low 0.978 | S. cerevisiae deletion strains, locus YNL183C, strain NPR1, active compounds read low 0.978 | S. cerevisiae deletion strains, locus YNL197C, strain WHI3, active compounds read low 0.982 | S. cerevisiae deletion strains, locus YNL209W, strain ssb2, active compounds read low 1 | S. cerevisiae deletion strains, locus YNL224C, strain SQS1, active compounds read low 0.992 | S. cerevisiae deletion strains, locus YNL233W, strain BNI4, active compounds read low 1 | S. cerevisiae deletion strains, locus YNL248C, strain rpa49, active compounds read low 0.999 | S. cerevisiae deletion strains, locus YNL250W, strain rad50, active compounds read low 0.999 | S. cerevisiae deletion strains, locus YNL271C, strain bni1, active compounds read low 1 | S. cerevisiae deletion strains, locus YNL298W, strain CLA4, active compounds read low 0.988 | S. cerevisiae deletion strains, locus YNL307C, strain MCK1, active compounds read low 1.02 | S. cerevisiae deletion strains, locus YNL322C, strain KRE1 (second series), active compounds read low 1 | S. cerevisiae deletion strains, locus YNL322C, strain KRE1, active compounds read low 0.988 | S. cerevisiae deletion strains, locus YNR049C, strain mso1, active compounds read low 0.989 | S. cerevisiae deletion strains, locus YNR052C, strain pop2, active compounds read low 0.987 | S. cerevisiae deletion strains, locus YOL006C, strain TOP1, active compounds read low 1.02 | S. cerevisiae deletion strains, locus YOL012C, strain htz1 1.21 | S. cerevisiae deletion strains, locus YOL147C, strain pex11, active compounds read low 0.993 | S. cerevisiae deletion strains, locus YOR001W, strain rrp6, active compounds read low 0.997 | S. cerevisiae deletion strains, locus YOR061W, strain CKA2, active compounds read low 0.959 | S. cerevisiae deletion strains, locus YOR069W, strain VPS5, active compounds read low 0.995 | S. cerevisiae deletion strains, locus YOR070C, strain gyp1, active compounds read low 0.993 | S. cerevisiae deletion strains, locus YOR080W, strain dia2, active compounds read low 0.993 | S. cerevisiae deletion strains, locus YOR083W, strain WHI5 (second series), active compounds read low 0.989 | S. cerevisiae deletion strains, locus YOR083W, strain WHI5, active compounds read low 1 | S. cerevisiae deletion strains, locus YOR106W, strain vam3, active compounds read low 1 | S. cerevisiae deletion strains, locus YOR136W, strain idh2, active compounds read low 0.998 | S. cerevisiae deletion strains, locus YOR144C, strain elg1, active compounds read low 0.991 | S. cerevisiae deletion strains, locus YOR184W, strain ser1, active compounds read low 1.06 | S. cerevisiae deletion strains, locus YOR231W, strain MKK1, active compounds read low 1.06 | S. cerevisiae deletion strains, locus YOR265W, strain rbl2, active compounds read low 0.999 | S. cerevisiae deletion strains, locus YOR270C, strain vph1, active compounds read low 0.984 | S. cerevisiae deletion strains, locus YOR290C, strain snf2, active compounds read low 1.01 | S. cerevisiae deletion strains, locus YOR316C, strain cot1, active compounds read low 0.98 | S. cerevisiae deletion strains, locus YPL051W, strain arl3, active compounds read low 0.997 | S. cerevisiae deletion strains, locus YPL055C, strain LGE1, active compounds read low 0.977 | S. cerevisiae deletion strains, locus YPL078C, strain atp4, active compounds read low 0.998 | S. cerevisiae deletion strains, locus YPL106C, strain sse1, active compounds read low 0.96 | S. cerevisiae deletion strains, locus YPL240C, strain hsp82, active compounds read low 0.982 | S. cerevisiae deletion strains, locus YPL241C, strain CIN2, active compounds read low 0.981 and 0.988 | S. cerevisiae deletion strains, locus YPL256C, strain CLN2, active compounds read low 1.04 | S. cerevisiae deletion strains, locus YPR119W, strain clb2, active compounds read low 0.996 | S. cerevisiae deletion strains, locus YPR141C, strain kar3, active compounds read low 0.979 | S. cerevisiae deletion strains, locus YPR163C, strain tif3, active compounds read low 0.997 | S. cerevisiae deletion strains, locus YPR167C, strain met16, active compounds read low 0.977 | S. cerevisiae deletion strains, strain wtn01, active compounds read low 0.969 | S. cerevisiae strains, strain wild type, active compounds read low 0.998
